Results reported in PMC5540273 (PLoS ONE, 2017).

tested on: EPHB2; conditions: concentration: 1 μM, replicates: in singlicate; n = 1
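Also: KINOMEscan kinase panel screen.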

Row | SMILES | %Inh [%]
1 | CCn1c(-c2ccoc2)nc2cnccc21 [SB-733887] | 0
2 | O=c1cc(N2CCOCC2)nc2n(Cc3ccc(F)c(Cl)c3)ccn12 [GSK2297099] | 0
3 | Cc1cccc(-c2nc(Nc3ccc4c(cnn4C)c3)c3ccccc3n2)n1 [GW876731] | 6
4 | Cl.NS(=O)(=O)c1cccc(Nc2cc(-c3ccc(F)cc3)n[nH]2)c1 [GW824645] | 0
5 | COc1cc(Nc2nccc(N3CCC(NC(=O)C4COc5ccccc5O4)C3)n2)cc(OC)c1OC (stereo not drawn) [GSK1379761] | 8
6 | COC(=O)c1c(-c2ccccc2)c2cc(Br)ccc2c(=O)n1Cc1ccc(NC(=O)CCC(=O)O)cc1 | 7
7 | CN1C(=O)C(Nc2cc(Cl)c(O)c(Cl)c2)=C(c2ccc(Cl)cc2)C1=O [SB-404321] | 15
8 | CCC(=O)c1c(-c2ccccc2)c2cc(Cl)ccc2c(=O)n1Cc1cc(S(C)(=O)=O)n(CC(N)=O)n1 | 0
9 | Nc1ncnc2c1ncn2-c1ccc(Cl)cc1 [AH2635] | 0
10 | O=C(NCc1cccs1)c1cc(C(=O)c2c(Cl)cccc2Cl)c[nH]1 [GW823670] | 0
11 | CCn1c(-c2nonc2N)nc2ccccc21 [SB-693162/GW549034] | 0
12 | O=C(NCCNc1ccnc(Nc2ccc(F)cc2)n1)Nc1ccc2c(c1)OCO2 [GSK1379882] | 0
13 | COc1ccc(Nc2nccc(N3CCC(NS(=O)(=O)c4ccc(NC(C)=O)cc4)C3)n2)cc1 (stereo not drawn) [GSK1379729] | 1
14 | COc1cc2nccc(Nc3cccc(Oc4ccccc4)c3)c2cc1OC.Cl [GW284543] | 0
15 | O=C(Nc1ccc2c(c1)OCO2)NC1CCN(c2ccnc(NCc3ccc(F)cc3)n2)CC1 [GSK1379859] | 37
16 | Nc1ncnc2c1ncn2-c1cccc(F)c1 [SKF-97560] | 4
17 | COc1ccc(-c2cc3c(C)nc(N)nc3n([C@H]3CC[C@H](O)CC3)c2=O)cn1 | 0
18 | COc1ccc(CNC(=O)NC2CCN(c3ccnc(Nc4ccc(F)cc4)n3)C2)cc1 (stereo not drawn) [GSK1379706] | 30

Row | SMILES | %Inh [%]
19 | Nc1ncnc2c1ncn2-c1cccc2ccccc12 [SKF-97184] | 12
20 | COc1cccc(C2=C(N(C)c3ccccc3)C(=O)NC2=O)c1 [SB-334865] | 14
21 | Nc1nc(N)c2nc(-c3ccccc3)[nH]c2n1 [SKF-12778] | 10
22 | COc1cc2ncn(-c3cc(OCc4ccncc4Br)c(C(N)=O)s3)c2cc1OC [GW854278] | 9
23 | Nc1n[nH]c2nnc(-c3ccccc3)c(-c3ccccc3)c12 [GW554060] | 0
24 | Nc1nc(-c2ccccc2F)c(-c2ccnc3ccccc23)s1 [GW560459] | 0
25 | Nc1nccc2scc(-c3ccc4c(c3)CCN4C(=O)Cc3ccccc3)c12 [GSK2576924] | 14
26 | Cc1cccc(-c2cc(-c3c[nH]nc3-c3ccccn3)ccn2)c1 [GW679395] | 17
27 | Cc1ccc(-c2ccc3c(ccc4sc5c(c43)NC[C@@H](C)N=C5N(C)C)n2)cn1 | 0
28 | CCCNC(=O)Nc1ccc(Oc2ncnc3ccn(C)c23)cc1 | 20
29 | CCCC(=O)Nc1n[nH]c2ncc(-c3cccc4ccccc34)cc12 [SB-642057] | 19
30 | CCC(=O)c1c(-c2ccccc2)c2cc(Cl)ccc2c(=O)n1Cc1ccc(C(=O)O)cc1 | 0
31 | COc1cc2ncn(-c3cc(OCCCc4ccccc4)c(C(N)=O)s3)c2cc1OC [GSK205189] | 0
32 | Cc1cc(Nc2nc(-c3cccc(C)n3)nc3ccccc23)ccn1 [GW872411] | 0
33 | COc1ccc(-c2cc3c(C)nc(N)nc3n([C@H]3CC[C@H](OCCO)CC3)c2=O)cn1 | 0
34 | O=C(Nc1n[nH]c2nc(-c3ccccc3)c(Cl)cc12)C1CC1 [SB-734909] | 0
35 | COc1cc2ncn(-c3cc(OCc4ccc(S(C)(=O)=O)cc4)c(C(N)=O)s3)c2cc1OC [GW869979] | 9
36 | CN1C(=O)C(Nc2ccccc2)=C(c2ccccc2)C1=O [SB-300079] | 0
